The results in this text go back to PubChem BioAssay (NCATS).

Test [1] can be described thus: AP1 Signaling Pathway (AID 357; active = well fitted curve in either direction with a large enough effect, not every such curve was filed as active;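 also: ME-180 reporter cells stimulated with EGF at its EC50 level; % is scaled to controls: 0 for no effect and ±100 for the full control effect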). The settings on record: ME-180 (cervical carcinoma) AP-1-bla reporter, EGF-induced, beta-lactamase ratio, 5 h; at 38 µM (top of the series). The gist of the method:
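Titration-series screen for positive or negative modulators of EC50 EGF-induced signaling in ME-180 cells carrying an AP-1-driven beta-lactamase reporter. After 5 hours at 37 degrees Celsius, CCF4 460nm/530nm emission ratio gave %Activity; AC50 values derived.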

In test [2] the target is Cytochrome P450 1A2 (Homo sapiens) (UniProt P05177). In words: p450-cyp1a2 (AID 410; calls by dose curve; also: potency is read from the fitted curve at half-maximal effect). Summed up: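 Luminescent readout of luciferin formed from Luciferin-ME by human CYP1A2; data normalized against complete inhibition by 57 uM furafylline. Enzyme 20nM, substrate 100uM at Km, 100mM KPO4 buffer, 60 min reaction at room temperature.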
Sequence of Cytochrome P450 1A2 (Homo sapiens) (P05177 whole entry, looked up): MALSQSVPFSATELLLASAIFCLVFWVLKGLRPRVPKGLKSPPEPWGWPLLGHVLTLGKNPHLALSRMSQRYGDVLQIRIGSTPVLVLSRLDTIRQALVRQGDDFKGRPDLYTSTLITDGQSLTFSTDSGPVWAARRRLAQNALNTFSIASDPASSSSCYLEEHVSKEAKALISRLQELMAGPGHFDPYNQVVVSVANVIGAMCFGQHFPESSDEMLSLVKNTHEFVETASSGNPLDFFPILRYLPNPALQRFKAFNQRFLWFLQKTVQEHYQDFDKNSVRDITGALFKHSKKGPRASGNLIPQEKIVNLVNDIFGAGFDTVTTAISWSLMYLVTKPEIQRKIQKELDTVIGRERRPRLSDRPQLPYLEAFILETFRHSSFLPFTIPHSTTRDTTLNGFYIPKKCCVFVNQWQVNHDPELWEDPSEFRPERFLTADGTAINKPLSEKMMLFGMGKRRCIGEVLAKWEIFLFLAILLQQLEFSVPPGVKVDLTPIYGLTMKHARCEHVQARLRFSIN
Test [3] addresses Glucocorticoid receptor (Homo sapiens) (UniProt P04150). Kind of test: GR-GFP Redistribution (AID 450;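 active = compounds whose dose series gives a full or clear partial fitted curve of increased nuclear translocation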; also: potency is read from the fitted curve at half-maximal effect). The settings on record: U2OS GR-GFP nuclear translocation, laser cytometry, 2 h.
The target is the same in test [4]. Kind of test: GR-EFC Redistribution (AID 451; calls by dose curve; also: potency is read from the fitted curve at half-maximal effect). The settings on record: CHO-K1 GR-EFC translocation, beta-gal luminescence, 2 h. The gist of the method: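 Translocation of GR-ED fusion to nuclear EA restores b-gal, read by luminescence after 1 h room-temperature detection. Engineered CHO-K1 biosensor cells, 1,000/well, exposed 2 h at 37 C to titrations up to 46 uM final.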

Test [5] deals with 3',5'-cyclic-AMP phosphodiesterase 4B (Homo sapiens) (UniProt Q07343). Kind of test: qHTS Assay for Inhibitors of PDE-IV (AID 607; active = well fitted activation curve with a large enough effect in the main read-out, with a control signal flat, not every such curve was filed as active; also: % of control where 0% means no effect). Summed up:
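Cell-based read-out of cAMP via a modified cyclic nucleotide-gated channel and membrane potential dye (535/590 nm) in HEK293 cells expressing PDE4 endogenously. Compounds tested up to 22.9 uM final; 100 uM RO 20-1724 reference.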
A general note: In qHTS, concentration-response curves come from the screen itself.

Test [6] deals with Guanine nucleotide-binding protein G(i) subunit alpha-1 (Homo sapiens) (UniProt P63096). In words: qHTS Assay for Inhibitors of RGS12 GoLoco Motif Activity (Green Fluorophore) (AID 879).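 Also: 0% = labeled peptide with Gαi1 and full inhibition = labeled peptide alone without protein; negative values mean loss of peptide binding seen as reduced polarization.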 The gist of the method: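 Fluorescence polarization assay: 50 nM Gαi1 with 10 nM FITC-labeled RGS12 GoLoco peptide in 10 mM Tris pH 7.5, 150 mM NaCl, 0.1 mM GDP, 0.05% NP40, 10 min at room temperature with compound.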
Sequence of Guanine nucleotide-binding protein G(i) subunit alpha-1 (Homo sapiens) (P63096 whole entry, looked up): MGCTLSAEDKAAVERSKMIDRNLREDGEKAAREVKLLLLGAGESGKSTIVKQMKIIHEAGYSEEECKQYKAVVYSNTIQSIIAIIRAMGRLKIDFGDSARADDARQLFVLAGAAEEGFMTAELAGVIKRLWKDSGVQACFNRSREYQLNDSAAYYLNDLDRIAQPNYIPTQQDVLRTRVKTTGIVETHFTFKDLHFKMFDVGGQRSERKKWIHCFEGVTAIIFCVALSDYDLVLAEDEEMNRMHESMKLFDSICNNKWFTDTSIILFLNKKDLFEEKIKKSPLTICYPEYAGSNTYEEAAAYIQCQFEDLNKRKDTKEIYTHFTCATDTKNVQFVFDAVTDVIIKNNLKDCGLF

Test [7] concerns the target Cytochrome P450 3A4 (Homo sapiens) (UniProt P08684). In words: qHTS Assay for Activators of Cytochrome P450 3A4 (AID 885). Also: nearly all actives have a fitted effect of over 65% in size. The gist of the method: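 Signal was normalized against complete inhibition by 57 uM ketoconazole. The reaction used 20nM CYP3A4 with 25uM Luciferin-PPXE, 10-min compound preincubation and a 60-min NADPH-supported step at RT.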
Test [8] has as its target Cytochrome P450 2C19 (Homo sapiens) (UniProt P33261). In words: qHTS Assay for Inhibitors and Substrates of Cytochrome P450 2C19 (AID 899). Also: % is scaled to controls: 0 for no effect and ±100 for the full control effect; nearly all actives have a fitted effect of over 60% in size. The gist of the method: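 5nM enzyme + 10uM Luciferin-H EGE (=KM), 50mM KPO4; cpd pin-transferred, 10 min 37C; NADPH regen, 60 min 37C; stopped w/ luciferin detection reagent, 20 min; luminescence. Normalized to 57uM ketoconazole (AC100).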

In test [9] the target is Muscarinic acetylcholine receptor M1 (Rattus norvegicus) (UniProt P08482). In words: qHTS Assay for Antagonists of Acetylcholine Muscarinic M1 Receptor: Kinetic Measurement of Intracellular Calcium Response (AID 943).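 Also: Fluo-4 calcium signal as peak divided by basal fluorescence over 4 min; nearly all actives have a fitted effect of over 75% in size.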 Summed up:
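Rat M1-CHO cells, 2000/well, overnight → Fluo-4 no-wash dye with probenecid, 1 h 37C → compound 10 min, room temp → basal read 6 s → carbachol EC80 (100 nM) → 4 min kinetic read; peak/basal.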

In test [10] the target is Pyruvate kinase (Leishmania mexicana) (UniProt Q27686). Kind of test: qHTS Validation Assay for Inhibitors of Leishmania Mexicana Pyruvate Kinase (AID 945).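 Also: 0% = DMSO only neutral control wells.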 Summed up:
(§1)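 LmPYK E451W 0.2 nM; 0.5 mM PEP, 0.1 mM ADP, 7 mM MgCl2, 50 mM KCl, imidazole pH 7.2, 0.01% Tween 20, 0.05% BSA; 1 h RT; PKLight luminescence; DMSO-normalized.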

Test [11] has the same target. In words: qHTS Validation Assay for Activators of Leishmania Mexicana Pyruvate Kinase (AID 959). The gist of the method:
as §1

The target of test [12] is Alpha-galactosidase A (Homo sapiens) (UniProt P06280). In words: Counterscreen for Glucocerebrosidase Inhibitors: qHTS Assay for Human alpha-Galactosidase at pH 4.5 (AID 992). Also: 0% is about no effect. Summed up:
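Quantitative HTS: compounds tested from 0.7 nM up to 77 uM against 2 nM enzyme with 80 uM 4-MU alpha-D-galactopyranoside. The 20 min room-temperature reaction is stopped with 1M NaOH/1M glycine, pH 10.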
On the technique in general: The purpose of a counterscreen is to sort out artefacts and off-target activity.

For test [13], the target named is alpha-glucosidase (Oryza sativa, rice) (UniProt Q653V4). In words: Counterscreen for Glucocerebrosidase Inhibitors: qHTS Assay for Rice alpha-Glucosidase at pH 5.0 (AID 997).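 Also: 0% = full activity with enzyme and -100% = basal without enzyme.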 Summed up:
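Rice alpha-glucosidase (4 nM final) with 400 uM 4-methylumbelliferyl-alpha-D-glucopyranoside in citrate buffer pH 5.0, 20 min at room temperature, stopped at pH 10; fluorescence 365/440 nm, compounds 0.7 nM–77 uM, AC50 from Hill fits.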

Test [14] can be described thus: qHTS Assay for Lipid Storage Modulators (AID 1519; calls by dose curve; as to activity change, negative = inhibition: % is scaled to controls: 0 for no effect and ±100 for the full control effect). The settings on record: Drosophila S3 cells, BODIPY lipid droplet/cell ratio, laser cytometry, cells loaded with oleic acid. Summed up:
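Cells seeded at 5,000 per well were treated with compounds over a concentration series and loaded with oleic acid (400 uM, as added). Lipid droplet fluorescence (488 nm excitation, 500-530 nm channel) was read by laser-scanning cytometry and normalized to 20 uM Triacsin C.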

Test [15] in a line: Counterscreen for APE1 Inhibitors: Fluorescent Dye Displacement Validation Assay (AID 1707). Also: potency is read from the fitted curve at half-maximal effect. Summed up: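 Compounds are scored by their ability to displace Thiazole Orange (250 nM) from a 50 nM TAMRA-tagged duplex bearing a tetrahydrofuran abasic site. Buffer is 50 mM Tris-HCl pH7.5, 50mM NaCl, 2 mM MgCl2, 0.01% Tween-20.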
Test [16] addresses Endonuclease 4 (Escherichia coli (strain K12)) (UniProt P0A6C1). Kind of test: Counterscreen for APE1 Inhibitors: qHTS Validation Assay for Inhibitors of Endonuclease IV (AID 1708). Also: potency is read from the fitted curve at half-maximal effect. Summed up:
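qHTS concentration-response format; LOPAC1280 tested under APE1-screen conditions. 2 nM enzyme, 15 min compound preincubation at RT, then 50 nM TAMRA/BHQ-2 abasic substrate; kinetic fluorescence read, three reads at 60 s intervals.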

Test [17] is described as follows: qHTS for differential inhibitors of proliferation of Plasmodium falciparum line 7G8 (AID 1815).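 Also: parasite growth measured after three days of incubation; plate controls were vehicle wells for no effect and reference inhibitor wells for full effect.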
Test [18] is described as follows: qHTS for differential inhibitors of proliferation of Plasmodium falciparum line 3D7 (AID 1876).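 Also: parasite growth measured after three days of culture; 0% = vehicle wells and -100% = reference inhibitor wells.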

Inconclusive results are not listed. The source made the active and inactive calls. Unless noted, calls follow the shape of the dose curve; as a rule, active = well fitted curve in the direction sought with a large enough effect; inconclusive = small, poorly fitted or top-dose-only effect, or another doubt; inactive = no such curve, though single readings can be large; an effect the other way counts as inactive or inconclusive.

Sequence of Pyruvate kinase (Leishmania mexicana) (Q27686 2-499 E452W): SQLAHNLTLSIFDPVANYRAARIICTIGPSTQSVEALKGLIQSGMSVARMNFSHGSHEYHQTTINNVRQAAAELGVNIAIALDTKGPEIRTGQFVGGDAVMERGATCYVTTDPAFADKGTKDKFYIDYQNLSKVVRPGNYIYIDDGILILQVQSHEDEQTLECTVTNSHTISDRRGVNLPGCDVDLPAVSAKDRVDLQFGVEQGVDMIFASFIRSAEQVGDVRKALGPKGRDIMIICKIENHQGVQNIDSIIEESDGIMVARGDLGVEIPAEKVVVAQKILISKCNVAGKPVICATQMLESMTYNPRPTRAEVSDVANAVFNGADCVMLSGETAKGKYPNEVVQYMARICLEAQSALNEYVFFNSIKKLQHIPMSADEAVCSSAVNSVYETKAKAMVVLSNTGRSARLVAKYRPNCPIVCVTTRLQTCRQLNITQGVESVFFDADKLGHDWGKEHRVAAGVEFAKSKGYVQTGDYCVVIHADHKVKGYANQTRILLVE
Sequence of Glucocorticoid receptor (Homo sapiens) (P04150 whole entry, looked up, the tested form may be a part): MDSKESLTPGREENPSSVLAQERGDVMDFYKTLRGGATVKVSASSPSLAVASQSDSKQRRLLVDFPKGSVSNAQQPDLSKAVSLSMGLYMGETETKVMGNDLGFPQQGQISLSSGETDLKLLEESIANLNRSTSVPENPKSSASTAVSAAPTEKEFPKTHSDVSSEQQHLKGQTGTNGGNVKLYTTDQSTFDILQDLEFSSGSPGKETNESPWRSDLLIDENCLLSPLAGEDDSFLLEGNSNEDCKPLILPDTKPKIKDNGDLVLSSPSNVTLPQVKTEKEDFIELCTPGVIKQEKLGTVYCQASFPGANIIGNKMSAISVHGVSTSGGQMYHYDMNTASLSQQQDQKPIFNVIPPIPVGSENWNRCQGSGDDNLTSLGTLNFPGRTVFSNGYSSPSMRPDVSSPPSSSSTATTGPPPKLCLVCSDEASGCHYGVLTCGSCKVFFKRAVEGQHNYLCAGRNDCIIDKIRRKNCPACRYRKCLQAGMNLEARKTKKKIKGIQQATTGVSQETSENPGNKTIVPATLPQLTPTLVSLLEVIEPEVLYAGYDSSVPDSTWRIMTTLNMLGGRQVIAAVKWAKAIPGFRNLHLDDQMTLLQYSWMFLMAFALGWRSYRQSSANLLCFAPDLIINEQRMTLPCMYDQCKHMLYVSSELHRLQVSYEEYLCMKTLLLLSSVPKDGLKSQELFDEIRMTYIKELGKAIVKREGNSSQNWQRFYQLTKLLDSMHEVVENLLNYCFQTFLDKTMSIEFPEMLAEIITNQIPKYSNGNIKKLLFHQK
Sequence of Cytochrome P450 2C19 (Homo sapiens) (P33261 whole entry, looked up): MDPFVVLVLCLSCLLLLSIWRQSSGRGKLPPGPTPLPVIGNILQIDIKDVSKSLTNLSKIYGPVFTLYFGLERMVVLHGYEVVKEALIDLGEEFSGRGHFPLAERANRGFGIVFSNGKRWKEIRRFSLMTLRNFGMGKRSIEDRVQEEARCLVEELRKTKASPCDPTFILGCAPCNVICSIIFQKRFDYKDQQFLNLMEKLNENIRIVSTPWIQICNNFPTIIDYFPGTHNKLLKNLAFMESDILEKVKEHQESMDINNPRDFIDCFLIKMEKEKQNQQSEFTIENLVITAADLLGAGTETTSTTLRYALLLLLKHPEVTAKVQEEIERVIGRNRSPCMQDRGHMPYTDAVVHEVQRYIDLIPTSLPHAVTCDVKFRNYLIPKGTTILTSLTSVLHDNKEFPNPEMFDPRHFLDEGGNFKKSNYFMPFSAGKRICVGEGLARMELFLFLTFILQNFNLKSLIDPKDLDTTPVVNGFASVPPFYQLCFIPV
Sequence of 3',5'-cyclic-AMP phosphodiesterase 4B (Homo sapiens) (Q07343 whole entry, looked up): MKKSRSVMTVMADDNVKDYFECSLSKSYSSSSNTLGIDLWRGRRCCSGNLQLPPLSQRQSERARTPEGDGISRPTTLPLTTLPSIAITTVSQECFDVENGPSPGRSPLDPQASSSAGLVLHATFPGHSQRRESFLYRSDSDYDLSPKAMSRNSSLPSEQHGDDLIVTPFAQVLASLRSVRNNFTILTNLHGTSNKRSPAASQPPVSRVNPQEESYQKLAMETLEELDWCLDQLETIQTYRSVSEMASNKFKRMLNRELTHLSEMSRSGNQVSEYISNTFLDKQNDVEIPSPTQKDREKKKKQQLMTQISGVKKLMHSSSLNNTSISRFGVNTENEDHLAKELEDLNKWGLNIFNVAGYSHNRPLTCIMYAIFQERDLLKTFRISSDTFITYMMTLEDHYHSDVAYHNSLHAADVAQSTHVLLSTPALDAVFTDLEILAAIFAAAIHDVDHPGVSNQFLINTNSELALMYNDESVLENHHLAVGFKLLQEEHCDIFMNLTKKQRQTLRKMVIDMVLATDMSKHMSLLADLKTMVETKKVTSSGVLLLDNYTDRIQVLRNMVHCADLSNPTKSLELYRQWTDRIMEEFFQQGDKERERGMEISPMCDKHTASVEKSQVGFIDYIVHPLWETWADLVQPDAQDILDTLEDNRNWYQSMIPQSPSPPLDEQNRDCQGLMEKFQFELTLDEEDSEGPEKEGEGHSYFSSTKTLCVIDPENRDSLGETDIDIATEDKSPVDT
Sequence of Cytochrome P450 3A4 (Homo sapiens) (P08684 whole entry, looked up): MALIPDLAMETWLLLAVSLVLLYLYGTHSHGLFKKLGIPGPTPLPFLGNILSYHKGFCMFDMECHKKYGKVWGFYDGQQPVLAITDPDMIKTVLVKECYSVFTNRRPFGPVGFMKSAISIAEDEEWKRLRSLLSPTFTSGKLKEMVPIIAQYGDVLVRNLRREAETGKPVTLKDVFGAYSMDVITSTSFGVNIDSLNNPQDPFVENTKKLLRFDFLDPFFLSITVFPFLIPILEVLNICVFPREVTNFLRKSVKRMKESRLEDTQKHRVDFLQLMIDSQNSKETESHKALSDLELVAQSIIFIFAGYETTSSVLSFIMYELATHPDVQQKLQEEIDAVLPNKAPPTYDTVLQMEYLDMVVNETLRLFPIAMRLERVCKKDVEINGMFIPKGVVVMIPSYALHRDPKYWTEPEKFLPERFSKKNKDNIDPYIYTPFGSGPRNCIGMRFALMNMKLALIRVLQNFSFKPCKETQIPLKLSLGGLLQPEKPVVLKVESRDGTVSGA
Sequence of Muscarinic acetylcholine receptor M1 (Rattus norvegicus) (P08482 whole entry, looked up): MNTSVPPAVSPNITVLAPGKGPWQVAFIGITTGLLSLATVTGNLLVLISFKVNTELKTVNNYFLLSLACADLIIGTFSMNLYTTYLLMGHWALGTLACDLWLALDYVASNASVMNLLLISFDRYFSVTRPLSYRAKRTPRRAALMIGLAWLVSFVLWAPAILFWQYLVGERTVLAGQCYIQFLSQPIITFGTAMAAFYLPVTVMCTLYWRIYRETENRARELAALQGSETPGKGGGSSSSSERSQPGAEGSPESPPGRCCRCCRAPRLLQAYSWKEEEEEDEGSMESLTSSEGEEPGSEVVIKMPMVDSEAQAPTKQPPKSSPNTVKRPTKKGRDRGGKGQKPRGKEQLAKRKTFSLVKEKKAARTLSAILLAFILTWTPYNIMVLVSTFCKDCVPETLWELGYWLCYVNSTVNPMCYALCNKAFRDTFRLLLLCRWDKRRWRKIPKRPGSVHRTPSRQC
Sequence of Alpha-galactosidase A (Homo sapiens) (P06280 whole entry, looked up): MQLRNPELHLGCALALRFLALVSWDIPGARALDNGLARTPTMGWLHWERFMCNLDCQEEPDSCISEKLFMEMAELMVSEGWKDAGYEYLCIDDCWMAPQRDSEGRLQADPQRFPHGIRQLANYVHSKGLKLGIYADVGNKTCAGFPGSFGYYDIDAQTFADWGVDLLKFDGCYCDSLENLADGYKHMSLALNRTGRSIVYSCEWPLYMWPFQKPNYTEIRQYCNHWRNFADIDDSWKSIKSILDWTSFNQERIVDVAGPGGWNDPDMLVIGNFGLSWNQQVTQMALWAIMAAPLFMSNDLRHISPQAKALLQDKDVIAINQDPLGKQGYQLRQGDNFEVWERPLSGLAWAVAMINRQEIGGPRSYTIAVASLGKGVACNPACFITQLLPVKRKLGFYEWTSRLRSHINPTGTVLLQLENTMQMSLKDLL

As to `Nc1c(S(=O)(=O)O)cc(Nc2ccc(Nc3nc(Cl)nc(Nc4ccc(S(=O)(=O)O)cc4)n3)c(S(=O)(=O)O)c2)c2c1C(=O)c1ccccc1C2=O`, the activity change, negative = inhibition was -21.1% (inactive) in test [1] and -0.911% (inactive) in test [14] (at 57.5 µM (top of the series)). The Potency in test [2] was 15.8 µM (active); in test [3], > 46 µM (inactive); in [4], > 46 µM (inactive); in test [11], 0.631 µM (active); in [15] it was 8.91 µM (active); in test [16], 3.98 µM (active). Also, the Potency entry in test [5], in [7], in [8], in [9], in test [10] and in test [17] was “inactive” throughout. Also, in [18], the Potency entry is “inactive”. Besides, the call in test [6], in test [12] and in [13] was inactive. In addition, the figures for the max response in [14] (measured here: cell count channel max response) and in test [14] (measured here: lipid channel max response) were -15% and -16.5%, respectively.
